{"source": "the supplement of paper PMC8728848", "binders": {"B1": {"name": "FliC (Clostridium difficile) (protein)", "chain": "MRVNTNVSALIANNQMGRNVNGQSKSMEKLSSGVRIKRAADDAAGLAISEKMRAQIKGLDQAGRNVQDGISVVQTAEGSLEETGNILQRMRTLSLQSANEINNTEEREKIADELTQLKDEIERISSSTEFNGKKLLDGTSSTIRLQVGASYGTNVSGTSNNNNEIKIQLVNTASIMASAGITTASIGSMKAGGTTGTDAAKTMVSSLDAALKSLNSSRAKLGAQQNRLESTQNNLNNTLENVTAAESRIRDTDVASEMVNLSKMNILVQASQSMLAQANQQPQGVLQLLG"}}, "test_in_all_cases": "glycan array binding signal (z-score within array); higher = stronger binding", "details_in_all_cases": "glycan notation: IUPAC condensed, linker removed", "key": {"[1]": {"target": "Fuc(a1-2)Gal(b1-3)GalNAc(a1-3)[Fuc(a1-2)]Gal(b1-4)Glc", "in_short": "(§1)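 Glycan array binding is given as a within-array Z-score, which can be read as non-binding when negative. The arrays, 3228 of them, came from the Consortium for Functional Glycomics database and were retained only where the protein sequence was available. Z-scores were averaged across arrays of the same protein sequence at different concentrations or buffers and across linkers.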"}, "[2]": {"target": "Fuc(a1-2)Gal(b1-3)[Fuc(a1-4)]GlcNAc(b1-2)Man(a1-3)[Fuc(a1-2)Gal(b1-3)[Fuc(a1-4)]GlcNAc(b1-2)Man(a1-3)]Man(b1-4)GlcNAc(b1-4)GlcNAc", "in_short": "as §1"}, "[3]": {"target": "Fuc(a1-2)Gal(b1-4)GlcNAc(b1-3)Gal(b1-4)GlcNAc(b1-2)Man(a1-3)[Fuc(a1-2)Gal(b1-4)GlcNAc(b1-3)Gal(b1-4)GlcNAc(b1-2)Man(a1-6)]Man(b1-4)GlcNAc(b1-4)GlcNAc", "in_short": "as §1"}, "[4]": {"target": "Fuc(a1-2)Gal(b1-4)[Fuc(a1-3)]GlcNAc(b1-2)[Fuc(a1-2)Gal(b1-4)[Fuc(a1-3)]GlcNAc(b1-4)]Man(a1-3)[Fuc(a1-2)Gal(b1-4)[Fuc(a1-3)]GlcNAc(b1-2)Man(a1-6)]Man(b1-4)GlcNAc(b1-4)GlcNAc", "in_short": "as §1"}, "[5]": {"target": "Fuc(a1-2)Gal6S(b1-3)GlcNAc6S", "in_short": "as §1"}, "Fuc(a1-2)[Gal(a1-3)]Gal": {"target": "Fuc(a1-2)[Gal(a1-3)]Gal", "in_short": "as §1"}, "[6]": {"target": "Fuc(a1-2)[Gal(a1-3)]Gal(b1-3)GlcNAc(b1-3)GalNAc", "in_short": "as §1"}, "[7]": {"target": "Fuc(a1-2)[GalNAc(a1-3)]Gal(b1-3)GlcNAc(b1-2)Man(a1-3)[Fuc(a1-2)[GalNAc(a1-3)]Gal(b1-3)GlcNAc(b1-2)Man(a1-6)]Man(b1-4)GlcNAc(b1-4)[Fuc(a1-6)]GlcNAc", "in_short": "as §1"}, "[8]": {"target": "Fuc(a1-2)[GalNAc(a1-3)]Gal(b1-3)GlcNAc(b1-6)GalNAc", "in_short": "as §1"}, "[9]": {"target": "Fuc(a1-2)[GalNAc(a1-4)]Gal(b1-4)GlcNAc", "in_short": "as §1"}, "[10]": {"target": "Fuc(a1-3)[Gal(b1-4)]GlcNAc(b1-3)Gal(b1-4)[Fuc(a1-3)]GlcNAc(b1-3)Gal(b1-4)[Fuc(a1-3)]GlcNAc", "in_short": "as §1"}, "[11]": {"target": "Gal(a1-3)Fuc(a1-2)Gal(b1-4)GlcNAc(b1-3)[Gal(a1-3)Fuc(a1-2)Gal(b1-4)GlcNAc(b1-6)]GalNAc", "in_short": "as §1"}, "Gal(a1-3)Gal(b1-3)GlcNAc": {"target": "Gal(a1-3)Gal(b1-3)GlcNAc", "in_short": "as §1"}, "[12]": {"target": "Gal(a1-3)Gal(b1-4)GlcNAc(b1-2)Man(a1-3)[Gal(a1-3)Gal(b1-4)GlcNAc(b1-2)Man(a1-6)]Man(b1-4)GlcNAc(b1-4)GlcNAc", "in_short": "as §1"}, "[13]": {"target": "Gal(a1-4)Gal(b1-3)GlcNAc(b1-2)Man(a1-3)[Gal(a1-4)Gal(b1-3)GlcNAc(b1-2)Man(a1-6)]Man(b1-4)GlcNAc(b1-4)GlcNAc", "in_short": "as §1"}, "[14]": {"target": "Gal(a1-4)Gal(b1-4)GlcNAc(b1-3)Gal(b1-4)Glc", "in_short": "as §1"}, "[15]": {"target": "Gal(b1-3)GlcNAc(a1-6)Gal(b1-4)GlcNAc", "in_short": "as §1"}, "Gal(b1-3)GlcNAc6S": {"target": "Gal(b1-3)GlcNAc6S", "in_short": "as §1"}, "[16]": {"target": "Gal(b1-3)[Neu5Ac(a2-6)]GlcNAc(b1-4)Gal(b1-4)Glc", "in_short": "as §1"}, "[17]": {"target": "Gal(b1-4)GlcNAc(b1-2)Man(a1-3)Man(b1-4)GlcNAc(b1-4)GlcNAc", "in_short": "as §1"}, "[18]": {"target": "Gal(b1-4)GlcNAc(b1-2)Man(a1-3)[Gal(b1-4)GlcNAc(b1-2)Man(a1-6)]Man(b1-4)GlcNAc(b1-4)GlcNAc", "in_short": "as §1"}, "[19]": {"target": "Gal(b1-4)GlcNAc(b1-2)[Gal(b1-4)GlcNAc(b1-4)]Man(a1-3)[GlcNAc(b1-4)][Gal(b1-4)GlcNAc(b1-2)Man(a1-6)]Man(b1-4)GlcNAc(b1-4)GlcNAc", "in_short": "as §1"}, "[20]": {"target": "Gal(b1-4)GlcNAc(b1-2)[Gal(b1-4)GlcNAc(b1-6)]Man(a1-6)[Gal(b1-4)GlcNAc(b1-2)Man(a1-3)]Man(b1-4)GlcNAc(b1-4)[Fuc(a1-6)]GlcNAc", "in_short": "as §1"}, "[21]": {"target": "Gal(b1-4)GlcNAc(b1-3)Gal(b1-4)GlcNAc(b1-2)Man(a1-3)[Gal(b1-4)GlcNAc(b1-3)Gal(b1-4)GlcNAc(b1-2)Man(a1-6)]Man(b1-4)GlcNAc(b1-4)[Fuc(a1-6)]GlcNAc", "in_short": "as §1"}, "[22]": {"target": "Gal(b1-4)GlcNAc(b1-3)Gal(b1-4)GlcNAc(b1-3)Gal(b1-4)GlcNAc(b1-2)Man(a1-3)[Gal(b1-4)GlcNAc(b1-3)Gal(b1-4)GlcNAc(b1-3)Gal(b1-4)GlcNAc(b1-2)Man(a1-6)]Man(b1-4)GlcNAc(b1-4)GlcNAc", "in_short": "as §1"}, "[23]": {"target": "Gal(b1-4)GlcNAc(b1-3)Gal(b1-4)GlcNAc(b1-3)[Gal(b1-4)GlcNAc(b1-3)Gal(b1-4)GlcNAc(b1-6)]GalNAc", "in_short": "as §1"}, "Gal(b1-6)Gal": {"target": "Gal(b1-6)Gal", "in_short": "as §1"}, "Gal3S(b1-4)Glc": {"target": "Gal3S(b1-4)Glc", "in_short": "as §1"}, "Gal4S6S(b1-4)GlcNAc": {"target": "Gal4S6S(b1-4)GlcNAc", "in_short": "as §1"}}, "note": "Many of the other results were omitted from the sample, so the strongest signals are more common in it than they were.", "data": [{"binder": "B1", "values": [{"measurement": "glycan array binding signal (z-score)", "setting": "[1]", "value": 0.883}, {"measurement": "glycan array binding signal (z-score)", "setting": "[2]", "value": 0.721}, {"measurement": "glycan array binding signal (z-score)", "setting": "[3]", "value": 0.257}, {"measurement": "glycan array binding signal (z-score)", "setting": "[4]", "value": 0.298}, {"measurement": "glycan array binding signal (z-score)", "setting": "[5]", "value": 0.013}, {"measurement": "glycan array binding signal (z-score)", "setting": "Fuc(a1-2)[Gal(a1-3)]Gal", "value": 0.187}, {"measurement": "glycan array binding signal (z-score)", "setting": "[6]", "value": 0.173}, {"measurement": "glycan array binding signal (z-score)", "setting": "[7]", "value": 1.26}, {"measurement": "glycan array binding signal (z-score)", "setting": "[8]", "value": -0.176}, {"measurement": "glycan array binding signal (z-score)", "setting": "[9]", "value": -0.165}, {"measurement": "glycan array binding signal (z-score)", "setting": "[10]", "value": -0.069}, {"measurement": "glycan array binding signal (z-score)", "setting": "[11]", "value": -0.356}, {"measurement": "glycan array binding signal (z-score)", "setting": "Gal(a1-3)Gal(b1-3)GlcNAc", "value": 4.21}, {"measurement": "glycan array binding signal (z-score)", "setting": "[12]", "value": 8.29}, {"measurement": "glycan array binding signal (z-score)", "setting": "[13]", "value": 4.1}, {"measurement": "glycan array binding signal (z-score)", "setting": "[14]", "value": 0.243}, {"measurement": "glycan array binding signal (z-score)", "setting": "[15]", "value": -0.584}, {"measurement": "glycan array binding signal (z-score)", "setting": "Gal(b1-3)GlcNAc6S", "value": -0.373}, {"measurement": "glycan array binding signal (z-score)", "setting": "[16]", "value": -0.467}, {"measurement": "glycan array binding signal (z-score)", "setting": "[17]", "value": -0.407}, {"measurement": "glycan array binding signal (z-score)", "setting": "[18]", "value": 0.049}, {"measurement": "glycan array binding signal (z-score)", "setting": "[19]", "value": -0.113}, {"measurement": "glycan array binding signal (z-score)", "setting": "[20]", "value": 0.28}, {"measurement": "glycan array binding signal (z-score)", "setting": "[21]", "value": 2.39}, {"measurement": "glycan array binding signal (z-score)", "setting": "[22]", "value": 2.15}, {"measurement": "glycan array binding signal (z-score)", "setting": "[23]", "value": 2.33}, {"measurement": "glycan array binding signal (z-score)", "setting": "Gal(b1-6)Gal", "value": 0.447}, {"measurement": "glycan array binding signal (z-score)", "setting": "Gal3S(b1-4)Glc", "value": -0.03}, {"measurement": "glycan array binding signal (z-score)", "setting": "Gal4S6S(b1-4)GlcNAc", "value": -0.316}]}]}
